Assay outcomes (PubChem BioAssay)
Only some compounds are listed: those with a hit (about 1.3% of all), similar ones and a draw of the others.
MCL1-BIM inh: inhibitors of MCL1 binding to BIM-BH3, primary screen, biochemical, fluorescence polarization; AID 2057, 2009; GST-MCL1 / FITC-Bim-BH3 fluorescence polarization; inhibition, % at 10.9 µM; 320,000 compounds, 0.68% hits; Induced myeloid leukemia cell differentiation protein Mcl-1 (Homo sapiens), Q07820;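 active = inhibition above the mean inhibition of all tested compounds plus 3 SD, set per campaign, cut at about 40% in these data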;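 also: 0% = DMSO wells and 100% = unlabeled Bim-BH3 peptide control; higher means more loss of mP so more displacement of Bim peptide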
GLD-1 RNA inh: GLD-1/TGE RNA complex disruptors, primary screen, biochemical, fluorescence polarization. Female germline-specific tumor suppressor gld-1 (Caenorhabditis elegans), Q17339. purified GLD-1 + fluorescein TGE RNA. inhibition, % at 5.96 µM. 320,000 compounds, 0.44% hits. AID 2280, 2010;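 active = percent inhibition above a per-plate cutoff, the plate mean of test compounds plus 3 SD, cut at about 30% in these data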;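 also: 0% = DMSO wells with GLD-1 and probe and 100% = wells lacking GLD-1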
EBV gp42 inh: Epstein-Barr virus gp42 inhibitors, primary screen, biochemical, uHTS, fluorescence polarization; Fluorescence polarization binding assay, mP read-out; 220,000 compounds, 0.42% hits; Glycoprotein 42 (Epstein-Barr virus (strain AG876)), Q1HVG2; inhibition, % (tested at 21.74 µM); in the data active = inhibition above about 50%
Target sequence (Q1HVG2 whole entry, looked up): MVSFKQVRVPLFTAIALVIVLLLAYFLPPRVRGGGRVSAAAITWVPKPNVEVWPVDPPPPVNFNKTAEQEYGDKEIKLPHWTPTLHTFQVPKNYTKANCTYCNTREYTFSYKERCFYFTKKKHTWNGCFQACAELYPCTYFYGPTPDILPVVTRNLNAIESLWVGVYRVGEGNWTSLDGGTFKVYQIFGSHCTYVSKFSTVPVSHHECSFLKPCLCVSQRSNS
BCLXL inh: inhibitors of human Bcl-xL, primary screen, biochemical, fluorescence polarization, HTS | GST-Bcl-xL / FITC-Bim BH3 peptide fluorescence polarization | 320,000 compounds, 0.7% hits | AID 2129, 2009 | inhibition, % at 10.9 µM;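 active = inhibition above the mean of all tested compounds plus 3 SD, cutoff set per campaign, cut at about 30% in these data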;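 also: 0% = DMSO wells and 100% = unlabeled Bim-BH3 peptide competitor; inhibitors lower millipolarization by displacing the labeled peptide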
Target sequence (Q07817 whole entry, looked up): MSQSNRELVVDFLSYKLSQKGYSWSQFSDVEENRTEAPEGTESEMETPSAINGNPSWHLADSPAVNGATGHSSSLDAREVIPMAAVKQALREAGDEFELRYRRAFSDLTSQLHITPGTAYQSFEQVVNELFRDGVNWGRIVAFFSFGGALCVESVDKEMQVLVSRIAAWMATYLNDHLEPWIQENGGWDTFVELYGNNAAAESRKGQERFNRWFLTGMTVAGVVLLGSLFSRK
MEX-5 binding: MEX-5 zinc finger RNA-binding disruptors – biochemical, C. elegans, fluorescence polarization, MLPCN library, primary screen; 300,000 compounds, 0.38% hits; Zinc finger protein mex-5 (Caenorhabditis elegans), Q9XUB2; MEX-5/FITC-TCR2 RNA binding; hits give low values; activity score (negative = inhibition of binding), % at 10 µM; AID 1832, 2009;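 active = inhibition past about -25% in most replicates, and total fluorescence under double the plate's negative control median, limit read from the data; inconclusive = replicates evenly split on the limit, or fluorescence at least double controls; inactive = too little inhibition in most replicates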;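 also: 0% = DMSO and -100% = 5 µM competing unlabeled TCR2 RNA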
The depositor's hits bear a star; u = inconclusive; x = no result given; + = active, no number.

SMILES	MCL1-BIM inh	GLD-1 RNA inh	EBV gp42 inh	BCLXL inh	MEX-5 binding
O=C(Nc1nccs1)c1ccc(-c2ccc([N+](=O)[O-])cc2)o1	-22	1	-37	-8	-43*
CC1=NOC(=O)/C1=C/c1ccc(-c2ccc(Cl)cc2)o1	-2	-8	-5	-3	x
COc1ccc(-c2nn(-c3ccccc3)cc2/C=C2/SC(=S)N(CCC(=O)O)C2=O)cc1	2	-13	x	6	2
O=C(c1cccc(C(F)(F)F)c1)c1c[nH]c(C(=O)NCCCN2CCOCC2)c1	-5	6	6	-7	-1
CCN(c1ccc(N=Cc2c(O)n(Cc3ccc(OC)cc3)c(=O)c3ccccc23)cc1)C(C)C	x	x	+	x	x
N#Cc1cnn2c3c(cnc12)C(=O)N1CCc2ccccc2C1C3 (stereo unspecified)	2	4	-13	3	5
CC(C)OCCCn1c(=NC(=O)c2ccncc2)c(C#N)cc2c(=O)n3ccccc3nc21	37	17	44	34*	-5
CCOc1ccc(-c2nc(-c3cccnc3)no2)cc1OCC	6	7	-8	3	3
C=CCN(CC=C)C(=S)NC(=O)c1ccc(C)c(Br)c1	5	0	-4	4	x
Cc1nc(N=Nc2ccc(O)cc2)n[nH]1	1	-4	-7	1	-29*
O=C(C1=NN(c2ccccc2)C2C(=O)N(c3ccc(Cl)cc3)C(=O)C12)c1ccccc1 (stereo unspecified)	39	23	67*	46*	x
Cc1cccc(C)c1NC(=O)NN=C1CCCCC1	-2	-6	-20	2	-29*
CNC(=O)c1cn(-c2ccccc2)c(=O)c2ccccc12	41*	72*	-14	72*	-1
O=C(Nc1ccc2c(c1)CCCN2C(=O)c1cccs1)c1c(F)cccc1Cl	-5	-3	x	3	-2
COC(=O)CCC(=O)OC1(C)C(=O)C2=CN(CC(C)C)C(c3ccc(OC)cc3)=CC2=C(Br)C1=O (stereo unspecified)	46*	15	24	43*	-17
Cc1ccsc1C(=O)N(C)CC(=O)N(CC(C)C)c1c(N)n(CC(C)C)c(=O)[nH]c1=O	-5	-3	x	-6	-3
CCc1c(C)sc(NC(=S)N2CC(C)OC(C)C2)c1C(=O)OC (stereo unspecified)	1	3	-8	6	2
CCNS(=O)(=O)c1ccc(Br)c(C(=O)OC(C)C(=O)NCC2CCCCC2)c1 (stereo unspecified)	-7	-1	x	-9	x
Cc1cccc2nc(COc3ccc(Cl)c4cccnc34)cn12	-1	2	-6	2	1
COc1ccccc1NS(=O)(=O)c1cc(NC(=O)Cc2n[nH]c(=O)c3ccccc23)ccc1Cl	x	7	x	x	x
CC1=C(C(=O)Nc2ccccc2)C(c2ccc(C)o2)n2ncnc2N1 (stereo unspecified)	13	1	-24	7	0
Cc1nnsc1C(=O)N/N=C/c1ccc2ccccc2c1O	84*	-57	-109	75*	-2
Cc1cc(C(=O)OCC(=O)NC2CCS(=O)(=O)C2)c2ccccc2n1 (stereo unspecified)	-3	-1	-13	0	1
Cc1cccc2cc3c(N)c(C#N)sc3nc12	30	1	7	35*	-4
CCOc1ccc(C2C=C(c3ccc(C)cc3)Nc3ncnn32)cc1 (stereo unspecified)	41*	26	3	47*	-4
SMILES	MCL1-BIM inh	GLD-1 RNA inh	EBV gp42 inh	BCLXL inh	MEX-5 binding
Cc1ccccc1N=Cc1c(O)n(-c2nccs2)c(=O)c2ccccc12	10	2	2	8	-16
COC(=O)c1ccc2c(c1)C(C)(C)C(/C=C/c1ccccc1O)=[N+]2C	-40	40*	-111	-5	u
CCc1ccc(NC(=S)Nc2ccc3[nH]c(=O)[nH]c3c2)cc1	10	4	-2	6	3
CS(=O)(=O)n1nc(-c2ccc(Cl)cc2)nc1SCc1ccccc1	-3	6	87*	-2	1
CC(=O)NCCNc1ccc([N+](=O)[O-])cc1C#N	-1	3	4	2	-41*
N#CCN1CCC(c2cc(-c3ccco3)n[nH]2)CC1	33	29	-6	38*	-1
CCOC(=O)c1ccc(N2C(=O)C3C(C2=O)C(C(=O)c2ccc(Cl)cc2)N2CCCC32)cc1 (stereo unspecified)	36	21	94*	58*	-6
N#Cc1ccsc1NC(=O)CSc1nncs1	x	71*	x	x	x
O=C(O)c1[nH]c2ccccc2c1C(c1ccccc1)c1c(C(=O)O)[nH]c2ccccc12	11	6	x	7	-4
COc1cccc(C2C=C(c3ccc(Br)s3)Nc3ncnn32)c1OC (stereo unspecified)	32	2	13	34*	-3
